Source: PubChem BioAssay (The Scripps Research Institute Molecular Screening Center)
hgDAF-12 ag: hgDAF-12 agonism, primary luciferase screen; activation, % at 6.8 µM; HEK293 GAL4-hgDAF12 UAS-luciferase reporter, agonist luminescence; normalized to butyrate control; 370,000 tested, 1.8% active;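 active = activation above a cutoff set at the mean of all screened compounds plus 3 SD, cut at about 10% in these data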
hcDAF-12 act: activates DAF-12 receptor from parasite H. contortus; HEK293 hcDAF-12 lit1-tk-luc reporter, luminescence; 0% DMSO, 100% Δ7-dafachronic acid; 370,000 tested, 1.4% active; activation, % at 6.8 µM; AID 652067;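 active = activation above the mean of all tested compounds plus 3 SD, cut at about 5.5% in these data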
ssDAF-12 act: S. stercoralis DAF-12 activation, primary screen; HEK293 ssDAF-12/GRIP1 lit1-tk-luc reporter, luminescence; % of 3 µM dafachronic acid response; activation, % at 6.8 µM; 370,000 tested, 1% active; AID 652126;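 active = activation above the mean over all tested compounds plus 3 SD, cut at about 0.9% in these data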
SMARCA2 act: SMARCA2 function activation, primary screen | MG213 cells, MMTV-luciferase reporter, dexamethasone, overnight | 370,000 tested, 1% active | AID 652017 | activation, % at 9.1 µM; in the data active = activation above about 7.8%
DAX1 inh-1: blocks DAX1 repression of SF-1 activated StAR promoter. HEK293T StAR-luciferase reporter, SF-1/DAX-1 repression relief. inhibition, % at 6.8 µM. 370,000 tested, 1.1% active. AID 652010;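 active = inhibition above the mean over all tested compounds plus 3 SD, cut at about 3.6% in these data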;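 also: higher inhibition means more luminescence from relief of DAX-1 repression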
DAX1 inh-2: NR0B1 (DAX1) inhibition | HEK293 Gal4-DAX1 luciferase reporter, luminescence | inhibition, % at 6.75 µM | 340,000 tested, 0.99% active | AID 504766;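 active = inhibition above the mean over all tested compounds plus 3 SD, cut at about 4.2% in these data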;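 also: inhibition shows as a rise in luminescence from relieved DAX1 repression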
Target sequence (P51843 207-470 limits assumed): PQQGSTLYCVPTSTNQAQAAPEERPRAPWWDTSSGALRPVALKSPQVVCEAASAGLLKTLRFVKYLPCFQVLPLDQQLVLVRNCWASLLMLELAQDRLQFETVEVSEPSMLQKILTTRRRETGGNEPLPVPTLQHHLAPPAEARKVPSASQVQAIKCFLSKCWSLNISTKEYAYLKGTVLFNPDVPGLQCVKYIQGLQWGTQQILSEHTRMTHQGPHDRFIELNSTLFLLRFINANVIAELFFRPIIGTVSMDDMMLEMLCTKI
Numbers stand for hits; - = inactive; . = not tested or not shown. A selection: hits, their analogues and other compounds. The true share with any hit is near 4.8%.

SMILES | hgDAF-12 ag | hcDAF-12 act | ssDAF-12 act | SMARCA2 act | DAX1 inh-1 | DAX1 inh-2
COc1ccc(C2c3[nH]c4ccccc4c3CCN2C(=O)c2cn3ccccc3n2)c(F)c1 (stereo unspecified) | - | - | 1.5 | - | - | -
COC(=O)[C@]12C[C@H](CC(=O)NCc3ccc(C)o3)C(=O)N(Cc3ccccc3)C1=C[C@H](COCc1ccccc1)O[C@@H]2C | - | - | - | - | - | .
Cn1c(=O)c2cc(S(=O)(=O)N3CCN(c4ccccc4Cl)CC3)ccc2n(C)c1=O | - | - | - | - | - | .
O=C(O)c1cccc2c1C(=O)N(Cc1ccccc1)C2 | - | - | 1.2 | - | - | -
COc1cccc(/C(O)=C2\C(=O)C(=O)N(c3ccccn3)C2c2ccccc2OC)c1 (stereo unspecified) | - | - | - | - | - | -
Cc1ccc2c(c1)c(-c1csc(N)n1)c(C)n2C | - | - | 1.6 | - | - | -
CC1(C)CC(=O)C(C#N)=C(NCCCO)C1 | - | - | - | - | - | -
COc1cc(/C=N/NC(=O)c2ccoc2C)ccc1O | 10 | - | - | - | - | -
COc1ccc(Nc2oc(-c3ccc(Cl)cc3)nc2C#N)cc1 | 11 | - | - | - | - | -
NC(=O)C(=O)N/N=C1\CCc2ccccc21 | - | 6.0 | - | - | - | -
COc1ccc(NC(=O)NC(=O)c2ccccc2)cc1 | - | - | - | - | - | -
COc1cccc(COC(=O)c2ccc3c(c2)NC(=O)C(C)S3)c1OC (stereo unspecified) | - | - | - | - | - | -
O=C(OCC#CCSc1nnc(-c2ccc(Br)cc2)o1)c1cccs1 | - | - | 1.0 | - | - | -
O=C(c1ccc(Oc2ccccc2)cc1)c1nc2c(n1O)CCCC2 | - | - | 1.2 | - | - | -
COc1cc(/C=C/C(=O)OCC(=O)NC(=O)NC(C)(C)C)ccc1O | - | - | - | - | - | 4.5
CCOC(=O)CNC(=O)CSc1nnc(-c2ccc(C(C)(C)C)cc2)n1-c1ccc(Cl)cc1 | - | - | - | - | - | .
COc1ccc2[nH]c3c(c2c1)CCN[C@]31C(=O)N(Cc2ccccc2)c2ccccc21 | - | - | - | - | - | .
O=C(COC(=O)c1cccnc1Cl)c1ccc2c(c1)OCCO2 | - | - | - | - | - | -
O=C1C2CC=C(Cl)CC2C(=O)N1CCc1c[nH]c2ccccc12 (stereo unspecified) | - | - | 1.2 | - | - | -
COc1ccc(-c2cc(=O)oc3cc(OCC(=O)NCc4ccccn4)ccc23)cc1 | - | - | - | - | - | 5.7
Cc1ccc(NC(=O)c2cc(C)nc3ccccc23)cc1 | - | - | - | - | - | -
O=C(CSc1nnc(NC(=O)c2ccc3c(c2)OCO3)s1)NCc1ccco1 | 12.7 | 5.9 | - | - | - | -
O=C(O)c1cccc(N/N=C/c2cccnc2)c1 | - | - | 2.3 | - | - | -
COc1ccc(N2C(=O)C3CCCN3C2c2ccc(C)cc2)cc1 (stereo unspecified) | - | - | - | - | - | -
CCOC(=O)c1c(NC(=O)CSc2nnc(C)c(=O)[nH]2)sc(C)c1-c1ccc(C)cc1 | - | - | - | - | - | 4.6
SMILES | hgDAF-12 ag | hcDAF-12 act | ssDAF-12 act | SMARCA2 act | DAX1 inh-1 | DAX1 inh-2
O=C(COC(=O)CCS(=O)(=O)c1ccc(Cl)cc1)Nc1ncc(Cl)cc1Cl | - | - | - | - | - | 4.8
Cc1cnc(NC(=O)c2ccc3c(c2)OCCO3)s1 | - | - | - | - | - | -
COc1ccccc1CCNC(=O)c1ccc(OC)c(OC2CCN(C(C)C)CC2)c1 | - | - | - | - | - | -
Nc1[nH]n(-c2ccccc2)c(=O)c1N=Nc1ccccc1 | - | - | 1.3 | - | - | -
CC(=O)Nc1cccc2c1C(=O)N(c1ccc(C)cc1)C2=O | - | 6.0 | - | - | - | -
O=C(NNc1nc2c(F)cc(F)cc2s1)C1=COCCO1 | - | - | - | - | - | 5.6
NS(=O)(=O)c1ccc(Nc2nc(-c3ccc(F)cc3)cs2)cc1 | - | - | - | - | - | .
C=CCN1C(=O)[C@@H](CC(=O)NCc2ccccc2)[C@]2(C(=O)OC)CCCCC=C12 | - | - | - | - | - | .
COc1ccc(CN2CCN(S(=O)(=O)c3ccc(F)cc3)CC2)cc1OC | - | - | - | - | - | -
COc1ccccc1NC(=O)/C=C\c1ccco1 | - | 5.6 | - | - | - | -
Cc1c(-c2ccccc2)nnn1-c1ccc(F)c(Cl)c1 | - | - | - | - | - | .
Cn1nnnc1SCC(=O)N1CCN(C(=O)c2ccco2)CC1 | - | - | - | - | - | 4.3
Nc1ccccc1C(=O)NNc1c2ccccc2nc2ccccc12 | - | 6.4 | - | - | - | -
CCOC(=O)N1C(=O)C[C@](Sc2ccc(OC)cc2)(C(=O)N2CCOCC2)[C@H]1c1ccc(OC)cc1 | - | - | - | - | - | .
O=C(CCN1C(=O)c2cccc3cccc(c23)C1=O)N1CCOCC1 | 12.8 | - | - | - | - | -
O=C1/C(=C/c2ccccc2)Oc2cc(OC(=O)N3CCOCC3)ccc21 | - | - | - | - | - | -
COc1cc(NC(=O)c2nnn(Cc3ccc(SC)cc3)c2N)cc(OC)c1 | - | - | - | - | - | 4.2
C[C@@H](NC(=O)/C(C#N)=C/c1ccc(O)c(O)c1)c1ccccc1 | - | - | - | - | - | -
C/C(=N\NC(=O)c1ccncc1)c1cccs1 | - | - | - | - | - | -
Cc1ccc(-c2cnn(-c3ccccc3)c2N)cc1 | 16.3 | - | - | - | - | -
NNC(=S)Nc1ccc(Cl)cc1 | - | - | - | - | - | -
COc1ccc(Cl)cc1-c1nc(SCC(=O)NC(C)C(C)C)n[nH]1 (stereo unspecified) | - | - | - | - | - | 7.3
COc1cccc(NC(=O)CN(C)C(=O)c2cc(S(=O)(=O)N3CCCCC3)ccc2Cl)c1 | - | - | - | - | 4.2 | -
O=C(NC1CCN(Cc2ccccc2)CC1)C1CCCN(c2nnc(-n3cccc3)s2)C1 (stereo unspecified) | 11 | - | - | - | - | -
O=C(O)C1(c2ccccc2)CCN(S(=O)(=O)c2ccccc2)CC1 | - | - | 1.0 | - | - | -
SMILES | hgDAF-12 ag | hcDAF-12 act | ssDAF-12 act | SMARCA2 act | DAX1 inh-1 | DAX1 inh-2
c1cncc(CSc2ccc(-c3cccs3)nn2)c1 | 12 | - | - | - | - | -
Cc1nc2ccc(NC(=O)c3ccc(F)cc3F)cc2c(=O)[nH]1 | - | - | - | - | - | .
O=C(O)C(Cc1ccccc1)N1C(=O)c2cccc3cccc(c23)C1=O (stereo unspecified) | - | - | 1.7 | - | - | -
Cc1ccn(C(C)CC(=O)N2CCc3ccccc32)n1 (stereo unspecified) | - | 6.2 | - | - | - | -
Cc1ccc2nc(SCC(=O)Nc3cc([N+](=O)[O-])ccc3F)[nH]c2c1 | - | 6.1 | - | - | - | -
COc1ccc(-c2cc3c(=O)n(CC(=O)NCc4cccnc4)ncn3n2)cc1 | 10.7 | 6.1 | - | - | 3.8 | -
